Common to all, as to conditions: mRNA level, 48 h; actives raise or lower the signal
Read-out in assay [1]: Forkhead box O3 (FOXO3), FOXO3 (gene 2309)
Nature of the assay: LTEA_HepaRG_FOXO3: Life Technologies and Expression Analysis (LTEA) Assay for Forkhead box O3 (FOXO3) using HepaRG (AID 2283459). The essentials:
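Differentiated human HepaRG cells, 48 h post-plating, exposed in duplicate for 48 h in serum-free induction medium; 8-point half-log series from 100 uM in 0.5% DMSO. FOXO3 mRNA by TaqMan qRT-PCR, normalized to ACTB/GAPDH/POLR2A; bidirectional fit versus DMSO.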

Read-out in assay [2]: ABC Transporter (ABCB1), ABCB1 (gene 5243)
As to the kind of experiment: LTEA_HepaRG_ABCB1: Life Technologies and Expression Analysis (LTEA) Assay for ABC Transporter (ABCB1) using HepaRG (AID 2283460). The essentials: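 HepaRG cells exposed in duplicate for 48 h in serum-free induction medium to eight half-log concentrations up to 100 uM in 0.5% DMSO. ABCB1 mRNA quantified by qRT-PCR, normalised to ACTB, GAPDH and POLR2A; fitted bidirectionally versus DMSO.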

Read-out in assay [3]: ABC Transporter (ABCC3), ABCC3 (gene 8714)
As to the kind of experiment: LTEA_HepaRG_ABCC3: Life Technologies and Expression Analysis (LTEA) Assay for ABC Transporter (ABCC3) using HepaRG (AID 2283462). Put shortly: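 Transcriptional change of ABCC3 in HepaRG after 48 h treatment, determined by qRT-PCR normalized to endogenous controls. Concentrations spanned eight half-log steps to 100 uM in 0.5% DMSO.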

Read-out in assay [4]: ABC Transporter (ABCB11), ABCB11 (gene 8647)
Nature of the assay: LTEA_HepaRG_ABCB11: Life Technologies and Expression Analysis (LTEA) Assay for ABC Transporter (ABCB11) using HepaRG (AID 2283463). The essentials:
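Differentiated human HepaRG cells in serum-free induction medium, dosed in duplicate for 48 h. Eight-point half-log series from 100 uM in 0.5% DMSO; ABCB11 mRNA by qRT-PCR, normalized to ACTB, GAPDH, POLR2A, fitted bidirectionally versus DMSO.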

Read-out in assay [5]: ABC Transporter (ABCC2), ABCC2 (gene 1244)
As to the kind of experiment: LTEA_HepaRG_ABCC2: Life Technologies and Expression Analysis (LTEA) Assay for ABC Transporter (ABCC2) using HepaRG (AID 2283464). The essentials: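 After plating and 48 h culture, HepaRG medium is replaced with serum-free induction medium and chemicals are added (8 concentrations, max 100 uM, 0.5% DMSO) for 48 h. Total RNA then undergoes qRT-PCR for ABCC2 with housekeeping normalization.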

Read-out in assay [6]: Broad substrate specificity ATP-binding cassette transporter ABCG2 (Homo sapiens) (UniProt Q9UNQ0)
As to the kind of experiment: LTEA_HepaRG_ABCG2: Life Technologies and Expression Analysis (LTEA) Assay for ABC Transporter (ABCG2) using HepaRG (AID 2283465). Put shortly: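 Differentiated HepaRG cells were exposed for 48 h in serum-free induction medium to 8 half-log concentrations, top 100 uM, in 0.5% DMSO. ABCG2 mRNA was measured by qRT-PCR, normalized to ACTB, GAPDH and POLR2A, with bidirectional fitting versus DMSO.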

Read-out in assay [7]: ATP-citrate lyase (ACLY), ACLY (gene 47)
Nature of the assay: LTEA_HepaRG_ACLY: Life Technologies and Expression Analysis (LTEA) Assay for ATP-citrate lyase (ACLY) using HepaRG (AID 2283466). Put shortly: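 Differentiated HepaRG cells exposed 48 h in serum-free induction medium to eight half-log concentrations up to 100 uM in 0.5% DMSO, duplicates. Transcript measured by Fluidigm TaqMan qRT-PCR, normalized to ACTB, GAPDH, POLR2A; bidirectional fit versus DMSO.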

Read-out in assay [8]: Alkaline Phosphatase, Placental (ALPP) gene, ALPP (gene 250)
Nature of the assay: LTEA_HepaRG_ALPP: Life Technologies and Expression Analysis (LTEA) Assay for Alkaline Phosphatase, Placental (ALPP) gene using HepaRG (AID 2283468). Put shortly:
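Using human liver HepaRG cells, chemicals are tested in duplicate over 48 h at half-log concentrations topping at 100 uM; phenobarbital 1 mM serves as induction control. ALPP mRNA change by qRT-PCR, bidirectional fit against vehicle.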

Read-out in assay [9]: Bcl-2 (BAD) gene, BAD (gene 572)
Nature of the assay: LTEA_HepaRG_BAD: Life Technologies and Expression Analysis (LTEA) Assay for Bcl-2 (BAD) gene using HepaRG (AID 2283469). The essentials: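 Differentiated HepaRG cells were exposed in duplicate in 0.5% DMSO for 48 h to eight-point half-log concentrations up to 100 uM. BAD mRNA was measured by Fluidigm TaqMan qRT-PCR, normalized to ACTB, GAPDH and POLR2A, and fitted bidirectionally against DMSO.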

Read-out in assay [10]: Bcl-2 (BAX) gene, BAX (gene 581)
As to the kind of experiment: LTEA_HepaRG_BAX: Life Technologies and Expression Analysis (LTEA) Assay for Bcl-2 (BAX) gene using HepaRG (AID 2283470). The essentials:
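Differentiated human HepaRG cells, plated 48 h then switched to serum-free induction medium, were exposed 48 h to 8 half-log concentrations up to 100 uM in 0.5% DMSO; BAX mRNA measured by qRT-PCR, normalized to ACTB, GAPDH, POLR2A.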

Read-out in assay [11]: adenosine kinase (ADK) gene, ADK (gene 132)
As to the kind of experiment: LTEA_HepaRG_ADK: Life Technologies and Expression Analysis (LTEA) Assay for adenosine kinase (ADK) gene using HepaRG (AID 2283471). The essentials:
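Read-out is ADK transcript level measured by qRT-PCR and normalised to three housekeeping genes. Cells are human HepaRG, dosed for 48 h at up to 100 uM in 0.5% DMSO. Gain or loss of signal is fitted against DMSO controls.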

Read-out in assay [12]: Alpha-fetoprotein (AFP) gene, AFP (gene 174)
Nature of the assay: LTEA_HepaRG_AFP: Life Technologies and Expression Analysis (LTEA) Assay for Alpha-fetoprotein (AFP) gene using HepaRG (AID 2283472). The essentials: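 Human HepaRG cells plated 48 h, then switched to serum-free induction medium and exposed in duplicate for 48 h to 8-point half-log series from 100 uM in 0.5% DMSO. AFP mRNA by qRT-PCR, normalized to ACTB, GAPDH, POLR2A; bidirectional fit versus DMSO.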

Read-out in the next assay: BCL2L11 (gene 10018)
As to the kind of experiment: LTEA_HepaRG_BCL2L11: Life Technologies and Expression Analysis (LTEA) Assay for Bcl-2 (BCL2L11) gene using HepaRG (AID 2283473). Put shortly: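 Human hepatic HepaRG cultures are treated 48 h with test chemicals (maximum 100 uM, 0.5% DMSO vehicle). Expression of BCL2L11 is measured by qRT-PCR against ACTB, GAPDH and POLR2A, with activity in either direction scored relative to vehicle.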

Read-out in assay [13]: Apolipoprotein A-V (APOA5) gene, APOA5 (gene 116519)
Nature of the assay: LTEA_HepaRG_APOA5: Life Technologies and Expression Analysis (LTEA) Assay for Apolipoprotein A-V (APOA5) gene using HepaRG (AID 2283474). The essentials:
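Concentration-response of APOA5 expression in HepaRG: eight half-log doses to 100 uM, 48 h, qRT-PCR normalized to ACTB/GAPDH/POLR2A, bidirectional fitting with 0.5% DMSO as baseline.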

Read-out in assay [14]: Apoptosis regulator Bcl-2 (Homo sapiens) (UniProt P10415)
Nature of the assay: LTEA_HepaRG_BCL2: Life Technologies and Expression Analysis (LTEA) Assay for Bcl-2 gene using HepaRG (AID 2283475). Put shortly:
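Differentiated HepaRG cells in serum-free induction medium were exposed for 48 h to eight half-log concentrations up to 100 uM in 0.5% DMSO, in duplicate. BCL2 mRNA was quantified by TaqMan qRT-PCR normalised to ACTB, GAPDH and POLR2A, with bidirectional fitting versus DMSO.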

Read-out in assay [15]: Bcl-2 (BID) gene, BID (gene 637)
Nature of the assay: LTEA_HepaRG_BID: Life Technologies and Expression Analysis (LTEA) Assay for Bcl-2 (BID) gene using HepaRG (AID 2283476). The essentials:
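Differentiated HepaRG cells in serum-free induction medium were exposed in duplicate for 48 h to eight half-log concentrations up to 100 uM in 0.5% DMSO. BID mRNA was quantified by qRT-PCR, normalized to ACTB, GAPDH and POLR2A.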

Read-out in a further assay: Caspase-3 (Homo sapiens) (UniProt P42574)
As to the kind of experiment: LTEA_HepaRG_CASP3: Life Technologies and Expression Analysis (LTEA) Assay for cysteine-aspartic acid protease (CASP3) using HepaRG (AID 2283477). The essentials: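 Transcript-level assay: CASP3 mRNA in human HepaRG after 48 h treatment, eight half-log concentrations from 100 uM in 0.5% DMSO, quantified by qRT-PCR.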

Read-out in assay [16]: Cytochrome P450 (CYP24A1), CYP24A1 (gene 1591)
Nature of the assay: LTEA_HepaRG_CYP24A1: Life Technologies and Expression Analysis (LTEA) Assay for Cytochrome P450 (CYP24A1) using HepaRG (AID 2283478). Put shortly:
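Gene expression of CYP24A1 by TaqMan qRT-PCR in HepaRG after 48 h treatment, highest concentration 100 uM; activity fitted in both directions relative to DMSO vehicle.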

A word on the AC50: it is the concentration at which the activity in the assay is half-maximal.

Calls of active or inactive are those of the source. Rule for the calls: active = hit-call score of the fitted dose curve at least 0.9, where 1 is the maximum; inactive = score below 0.9.

Chain of Apoptosis regulator Bcl-2 (Homo sapiens) (P10415 whole entry, looked up): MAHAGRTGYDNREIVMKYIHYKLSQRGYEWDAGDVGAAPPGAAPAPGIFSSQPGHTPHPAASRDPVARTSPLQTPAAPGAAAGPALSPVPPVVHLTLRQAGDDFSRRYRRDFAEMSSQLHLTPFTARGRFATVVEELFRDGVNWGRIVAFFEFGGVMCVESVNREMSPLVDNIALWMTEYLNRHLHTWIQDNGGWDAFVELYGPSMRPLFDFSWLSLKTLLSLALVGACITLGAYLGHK
Chain of Broad substrate specificity ATP-binding cassette transporter ABCG2 (Homo sapiens) (Q9UNQ0 whole entry, looked up): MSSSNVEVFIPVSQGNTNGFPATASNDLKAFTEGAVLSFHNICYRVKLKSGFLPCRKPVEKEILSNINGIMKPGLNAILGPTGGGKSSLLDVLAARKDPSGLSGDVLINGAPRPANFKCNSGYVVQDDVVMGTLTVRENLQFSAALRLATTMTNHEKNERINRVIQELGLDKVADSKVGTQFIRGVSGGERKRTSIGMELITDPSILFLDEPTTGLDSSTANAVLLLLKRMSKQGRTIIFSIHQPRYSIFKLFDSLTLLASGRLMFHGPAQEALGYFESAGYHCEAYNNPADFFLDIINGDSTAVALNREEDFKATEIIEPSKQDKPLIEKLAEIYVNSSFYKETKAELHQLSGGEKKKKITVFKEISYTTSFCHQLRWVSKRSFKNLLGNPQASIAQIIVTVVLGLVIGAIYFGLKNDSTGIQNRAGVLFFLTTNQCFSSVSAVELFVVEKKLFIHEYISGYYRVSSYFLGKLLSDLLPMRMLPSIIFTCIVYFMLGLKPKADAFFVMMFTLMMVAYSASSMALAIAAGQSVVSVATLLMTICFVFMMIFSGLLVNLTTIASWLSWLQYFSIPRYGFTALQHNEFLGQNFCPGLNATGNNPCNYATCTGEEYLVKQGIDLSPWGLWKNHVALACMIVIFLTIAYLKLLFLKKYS
Chain of Caspase-3 (Homo sapiens) (P42574 whole entry, looked up): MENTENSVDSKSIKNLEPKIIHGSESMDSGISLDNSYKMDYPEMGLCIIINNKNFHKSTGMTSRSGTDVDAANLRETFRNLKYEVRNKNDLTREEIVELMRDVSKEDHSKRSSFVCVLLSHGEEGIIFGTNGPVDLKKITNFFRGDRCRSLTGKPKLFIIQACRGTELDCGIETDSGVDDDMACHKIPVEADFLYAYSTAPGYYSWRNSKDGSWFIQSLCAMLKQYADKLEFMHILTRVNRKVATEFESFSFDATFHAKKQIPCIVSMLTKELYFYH

Turning to `CCCCc1ccccc1`, the compound was classed as inactive in assay [1], in [2], in [3], in assay [4], in assay [5] and in [6]. Further, the outcome in assay [7], in [8], in assay [9], in assay [10], in assay [11] and in [12] was inactive. The result (with BCL2L11 (gene 10018); in assay [13]; in [14]; in assay [15]; with Caspase-3 (Homo sapiens); in [16]) was inactive.

`c1ccc2c(c1)Nc1ccccc1S2`: the compound was classed as inactive in [1], in [2], in assay [3], in assay [4], in assay [5] and in [6]. The result in assay [7], in assay [8], in assay [9], in assay [10], in [11] and in assay [12] was inactive. Further, the outcome (with BCL2L11 (gene 10018); in assay [13]; in [14]; in [15]; with Caspase-3 (Homo sapiens); in assay [16]) was inactive.

Regarding `Nc1cc2c3c(c1)C(c1ccccc1)=N[C@@H](NC(=O)c1cccnc1)C(=O)N3CC2`, the compound was called inactive in [1], in assay [3], in [4], in assay [5], in assay [6] and in [7]. Besides, the outcome (in [8]; in assay [9]; in assay [10]; in assay [11]; in assay [12]; in the assay with BCL2L11 (gene 10018)) was inactive. Also, the result (in assay [13]; in [14]; in assay [15]; with Caspase-3 (Homo sapiens); in assay [16]) was inactive. Further, in assay [2], the AC50 is 18.5 µM (active).

On to `CCC1(c2ccccc2)C(=O)N=C(O)NC1=O` (stereo not given), for which the outcome in assay [1], in assay [2], in assay [3], in [4], in [5] and in assay [6] was inactive. Also, the compound was called inactive in assay [7], in assay [8], in assay [9], in assay [10], in assay [11] and in assay [12]. The outcome (with BCL2L11 (gene 10018); in assay [13]; in assay [14]; in [15]; with Caspase-3 (Homo sapiens); in [16]) was inactive.

For the compound `CC(Cc1ccc(OCC(=O)O)cc1)NCC(O)c1csc(C(F)(F)F)n1` (stereo not given), the compound was classed as inactive in assay [1], in assay [2], in [3], in assay [4], in [5] and in assay [6]. Further, the result (in assay [7]; in assay [9]; in assay [10]; in assay [11]; in assay [12]; with BCL2L11 (gene 10018)) was inactive. Moreover, the call (in assay [13]; in assay [15]; in the assay with Caspase-3 (Homo sapiens)) was inactive. The AC50 in [8] was 0.0552 µM (active); in assay [14], 0.125 µM (active); in assay [16], 0.00316 µM (active).

These data come from PubChem BioAssay (EPA / NIEHS).
